USP1-UAF1 inh: Inhibitors of USP1/UAF1: Primary Screen. Ubiquitin carboxyl-terminal hydrolase 1 (Homo sapiens), O94782. recombinant USP1/UAF1, Ub-Rhodamine cleavage fluorescence. Potency, µM (series often up to 57.1 µM), for the others: at the highest dose activity change, negative = inhibition, usual class: inhibitors. 390,000 tested, 0.23% active; active means well fitted inhibition curve with a large enough effect; inconclusive means small, poorly fitted or top-dose-only effect; inactive means no such curve, though single readings can be large or run the other way; further: potency means the concentration at half of the fitted maximal effect; nearly all actives have a fitted effect of over 60% in size
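In this screen, compounds sit with the deubiquitinase complex (1nM) for 15 min at room temperature before Ub-Rho is added at 150nM final. Fluorescence rise is then followed for 6 reads every 60 seconds.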
Coupling enz: qHTS Assay for Inhibitors of Fructose-1,6-bisphosphate Aldolase from Giardia Lamblia: Coupling assay counterscreen; activity change, negative = inhibition, % at 58.2 µM, hits read low; coupling enzyme system counterscreen, AmpLite Red fluorescence; 290,000 tested, 0.67% active; AID 2472, 2010; in the data active means activity change below about -30%
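Coupling enzymes only (glyceraldehyde-3-phosphate) + compound, at 57.5 uM final, 10 min RT; add substrate/coupling/AmpLite Red mix, 20 min RT; fluorescence ex 525/em 598 nm. Actives flag coupling-system interference.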
Giardia killer: Small Molecules that selectively kill Giardia lamblia: qHTS | activity change, % at 7.66 µM, hits read low | Giardia lamblia trophozoite viability | 340,000 tested, 0.15% active | AID 540267, 2011; in the data active means activity change below about -80%; inconclusive means between about -30% and that limit;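 further: parasites exposed to compound for two days anaerobically before the ATP read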
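Killing of trophozoites was scored by loss of ATP luminescence after a 48 hrs anaerobic exposure to compounds at 37 deg C, using 100 cells per well.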
KCNH2 3.1 block: qHTS for Inhibitors of KCHN2 3.1: Mutant qHTS. AID 720553, 2013. U2OS KCNH2 3.1, thallium flux FluxOr; hits give low values. Potassium voltage-gated channel subfamily H member 2, brain isoform KCNH2 3.1 (human). activity change, % (tested at about 1.8 µM). 340,000 tested, 0.95% active;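 active means maximum activity change below -70%; inconclusive means maximum activity change from -70% to -50%; inactive means maximum activity change above -50%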;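 further: thallium influx rate constant from kinetic fluorescence after stimulation buffer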
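Channel expression came from 3.1 mutant virus (1.77 x 10^8 /mL) applied to suspended U2OS cells for 4 h. Flux was tracked with FluxOr dye plus Red40 quencher, and kinetic rate constants normalized to controls.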
hERG WT inh: qHTS for Inhibitors of KCHN2 3.1: Wildtype qHTS; Voltage-gated inwardly rectifying potassium channel KCNH2 (Homo sapiens), Q12809; U2OS, BacMam KCNH2, thallium flux FluxOr; hits give low values; activity change, % at 1.84 µM; 340,000 tested, 0.37% active; AID 720551, 2013;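 active means maximum activity change below -70%; inconclusive means maximum activity change between -70% and -50%; inactive means maximum activity change above -50%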
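U2OS cells were transduced with wild-type KCNH2 virus (2.03 x 10^8 / mL) for 4 h at room temperature, then cultured overnight at 37 C. Thallium flux was read with FluxOr dye. Rate constants were normalized to DMSO controls.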
An asterisk follows results filed as active; i = inactive; u = inconclusive; x = no result shown. An excerpt weighted towards active compounds, which were near 1.7% of everything screened. On the % scale 0 is the no-effect control and ±100 the full control effect.

SMILES | USP1-UAF1 inh | Coupling enz | Giardia killer | KCNH2 3.1 block | hERG WT inh
O=C(Cn1c(=O)nc(-c2ccccc2)c2cc(Cl)ccc21)Nc1ccc(F)c(Cl)c1 | -17% | x | x | x | x
Cc1ccc(NC2=CC(=O)C(=O)c3ccccc32)cc1 | 25µM* | -56* | -3 | -1 | 11
OC(COCc1ccco1)CN1CCN(C(c2ccccc2)c2ccccc2)CC1 (configuration not stated) | -1% | 2 | 5 | -104* | -76*
COc1ccc(CNCCC(c2ccc(F)cc2)c2ccc(OC)cc2)cc1 (configuration not stated) | -2% | 2 | 0 | -87* | -133*
C=CCn1c(N)c(C(=O)Nc2cccc(C)c2)c2nc3ccccc3nc21 | u | -34* | -14 | -1 | -5
Cc1ccc(C2=NN(CC(=O)NCCCN(CC(C)C)CC(C)C)C(=O)CC2)cc1 | 5% | x | x | x | x
O=C(NCC(O)c1ccc([N+](=O)[O-])cc1)C(c1ccccc1)c1ccccc1 (configuration not stated) | -21% | 3 | 0 | -11 | 3
CCNc1nc(C#N)nc(N2CCCCC2)n1 | x | x | 4 | x | x
O=S(=O)(c1ccc2nc(-c3ccco3)c(-c3ccco3)nc2c1)N1CCOCC1 | -17% | -45* | -7 | -1 | -8
C=CCN1C=C2C(=O)C(C)(OC(=O)c3cccs3)C(=O)C=C2C=C1CCCC(=O)OC (configuration not stated) | u | -7 | 0 | -7 | -10
O=C1OC(CN(Cc2ccccc2)Cc2ccccc2)CN1N=Cc1ccc([N+](=O)[O-])o1 (configuration not stated) | -23% | x | -94* | -47 | -24
N=c1sccn1CC(=O)N1N=C(c2ccc(Cl)cc2)CC1c1ccco1 (configuration not stated) | -16% | -1 | -1 | -86* | 14
COc1ccc(/C=N/NC(=O)c2nn(-c3ccccc3)c(=O)c3c(N)scc23)cc1 | u | -59* | 7 | 3 | -2
Cc1ccc(C(=O)N2CCN(c3ccc(NC(=O)CSc4ccc(Cl)cc4)cc3)CC2)cc1 | -20% | -2 | 8 | -118* | -118*
O=C(Nc1cc(C(F)(F)F)ccc1Cl)c1cc(-c2cccs2)nc2ccccc12 | -18% | x | x | x | x
CSc1ccc(C2C(C#N)=C(N)Oc3c2ccc(=O)c2c(C)oc(C)c32)cc1 (configuration not stated) | u | -36* | 4 | 19 | -1
C/C(Cn1nnc([N+](=O)[O-])n1)=N\NC(=O)c1ccc(C)cc1 | -6% | -38* | -18 | -4 | -16
O=[N+]([O-])c1ccc2c(c1N1CCCCC1)=NC1(CCCCC1)[N+]=2[O-] | -7% | -26 | 14 | 12 | -1
CCCCn1c(=O)[nH]c2nc3cc(N)ccc3nc2c1=O | 28µM* | -53* | -6 | -2 | -9
C=CCN(C(=O)CSc1nc2ccsc2c(=O)n1Cc1ccc(C(=O)O)cc1)c1ccccc1 | -27% | x | x | 11 | -254*
O=C(Nc1c(Cl)ccc2nsnc12)c1ccc([N+](=O)[O-])o1 | u | -4 | -87* | 2 | 13
CC(=O)Oc1ccc2c(c1)Oc1cc(OC(C)=O)ccc1C21OC(=O)c2ccccc21 | i | 0 | 6 | -146* | -122*
CCCCN(CC)CCCNC(=O)c1cn(CC)c2ccc(S(=O)(=O)N3CCc4ccccc4C3)cc2c1=O | 1% | 0 | 1 | -20 | 1
COc1ccccc1/C=N/NC(=O)c1c(-c2ccccc2)noc1C | -25% | -34* | 3 | 9 | 2
COc1ccccc1NS(=O)(=O)c1cc([N+](=O)[O-])ccc1N/N=C/c1c(C)[nH]c2ccccc12 | 28µM* | -3 | -20 | -32 | -42
SMILES | USP1-UAF1 inh | Coupling enz | Giardia killer | KCNH2 3.1 block | hERG WT inh
Cc1nc2c(-c3ccccc3)c(C)nn2c(C)c1CCC(=O)NCc1ccc(Cl)cc1 | -26% | x | x | x | x
CCCN1C(=O)/C(=C/c2ccc(N3CCCC3)c(C)c2)NC1=S | 40% | 7 | 4 | u | -32
CN1CCN(c2ncc3nc(-c4ccc(Cl)cc4)c(=O)n(C)c3n2)CC1 | x | 2 | x | x | x
COc1cccc(Nc2c(Nc3cccc(OC)c3)c(=O)c2=O)c1 | -7% | 1 | -1 | -5 | 25
NC(=O)Cn1nnc(-c2ccc(CN3CCCCC3)cc2)n1 | -14% | 2 | 35 | -82* | -6
COc1ccc(NC(=O)NCCCCc2ccccc2)cc1 | -15% | x | -10 | 10 | -3
COC(=O)NCC(c1cccnc1)N1CCN(c2ccc(F)cc2)CC1 (configuration not stated) | -3% | x | x | x | x
O=C(NCc1ccccn1)c1nc(Cn2cc([N+](=O)[O-])cn2)no1 | -14% | -1 | 25 | -17 | -1
CCCn1c(-c2ccc(F)cc2)nc2c(NCCCN(C)C)nc(C)nc21 | x | 0 | x | x | x
CC1(C)Cc2c(sc(NC(=O)C(=O)NCC3CCCO3)c2C(N)=O)CO1 (configuration not stated) | -19% | x | -13 | 3 | -95*
O=C(CSc1nnc(-c2cccc(Br)c2)o1)NCC1CCCO1 (configuration not stated) | -12% | x | x | -174* | -218*
COc1ccc(NC(=O)c2ccc3c(SCC(=O)O)c4c(nc3c2)CCCC4)c(OC)c1 | u | 7 | -17 | -158* | -6
CC(=O)c1ccc(NC(=O)c2ccc([N+](=O)[O-])o2)cc1 | -14% | -4 | -101* | -8 | -1
CC1(C)Cc2c(sc(NC(=O)COc3cccc4ccccc34)c2C#N)C(C)(C)N1 | 18µM* | -2 | -24 | -2 | 3
Cc1ccc2c(c1)CCCN2C(=O)Nc1ccc2c(c1)OCO2 | -19% | -40* | 5 | 11 | -18
CCc1ccc(C(=O)c2cn(CC(=O)Nc3ccc4c(c3)OCCO4)c3ccc(CC)cc3c2=O)cc1 | -24% | x | x | x | x
O=c1[nH]cc(C#Cc2ccccc2)c2ncncc12 | x | x | 16 | x | x
NS(=O)(=O)c1cccc(NC(=O)COC(=O)CCC(=O)c2cccs2)c1 | 1% | x | 2 | -71* | -3
CN(C)c1nc(NC2CCC(NC(=O)c3ccc(F)c(F)c3)CC2)nc2ccccc12 (configuration not stated) | x | -3 | x | x | x
CC(C)NC(=O)NC(=O)CN1C(=O)NC2(CCc3ccccc3C2)C1=O (configuration not stated) | -4% | 0 | 5 | 20 | 4
Cc1ccccc1-c1nnc(SCC(=O)NCC2CCCO2)o1 (configuration not stated) | -25% | x | -24 | 11 | 2
CCOc1ccc(NC(=O)C(C)n2c(=O)cc(-c3ccccc3)c3c(C)nn(C)c32)cc1 (configuration not stated) | -14% | x | x | x | x
O=C(O)c1ccc(N=Cc2c(O)ccc3ccccc23)cc1 | -27% | -36* | 6 | 8 | -7
COc1ccc(C(=O)Nc2ccc(N3CCN(Cc4ccccc4)CC3)cc2)cc1 | -5% | 2 | 3 | -85* | 12
Cc1oc2c(c1C(=O)c1ccccc1)C(=O)C(=O)c1ccccc1-2 | 13µM* | -78* | -1 | -14 | -14
CC(=O)N(C1=C(N2CCOCC2)C(=O)c2ccccc2C1=O)c1ccc(C(=O)O)cc1 | u | -54* | 10 | -16 | -13
